In PubChem BioAssay (EPA / NIEHS):
Active and inactive are the calls of the source. How the source made its calls: active means hit-call score of the fitted dose curve at least 0.9, where 1 is the maximum; inactive means score below 0.9.

Each compound was assayed on Interleukin 6 (IL6), IL6 (gene 3569) (assay: LTEA_HepaRG_IL6: Life Technologies and Expression Analysis (LTEA) Assay for Interleukin 6 (IL6) using HepaRG (AID 2283509)). Conditions: mRNA level, 48 h; actives raise or lower the signal.
Protocol: LTEA_HepaRG is a cell based, multiplexed-readout assay that uses HepaRG, a human liver cell line, with measurements taken at 48 hours after chemical dosing on a 96-well plate.LTEA_HepaRG_IL6 is one of 102 assay component(s) measured in the LTEA HepaRG cell culture assay. It is a marker of Inflammation.Data from the assay component LTEA_HepaRG_IL6 was analyzed into 1 endpoint. This assay endpoint, LTEA_HepaRG_IL6, was analyzed with bidirectional fitting relative to DMSO as the negative control and baseline of activity. Using a type of inducible reporter, measures of mRNA induction for gain or loss-of-signal activity can be used to understand regulation of transcription factor activity. To generalize the intended target to other relatable targets, this assay endpoint is annotated to the cytokine intended target family, where the subfamily is interleukins.
A total of 1060 chemcials from the ToxCast library were tested in eight-point concentration-response experiments. Cell culture and cytotoxicity assays were conducted at Thermo Fisher Scientific's Custom Services facility (Madison, WI). A single lot of human HepaRG cells (Thermo Fisher Scientific, Frederick, MD) was used for the cell culture experiments. 96-well format collagen type I coated plates of human HepaRG cells were prepared using established methods. Briefly, cryopreserved HepaRG cells were thawed, plated at a density of approximately 100,000 cells/well in HepaRG Thaw, Plate, and General Purpose media (HPRG770, Thermo Fisher Scientific), and incubated for 48 hours. 0.5% DMSO was selected as vehicle control to balance the requisite need of DMSO in HepaRG cultures to maintain differentiation (for example, baseline metabolism, proportions of hepatocytes vs. cholangiocytes), while enabling further hepatic receptor pathway activation (for example, PXR and CAR) in response to chemical exposure. 48 hours after plating, the culture medium was replaced with HepaRG Serum-Free Incudtion Media. Cells were exposed to each test chemical in duplicate and maintained in CO2 incubators for another 48 hours. Chemical plates were thawed to room temperature and 200x concentrations of treatment groups were prepared. 8-point conentration-reponse curves were made with the highest exposure at 100 uM, followed by half-log dilutions, all in 0.5% DMSO. Each test plate contained variouse controls, induction positive controls (1mM phenobarbital), cytotoxicity positive controls ([…] aflatoxin B1), vehicle controls (0.5% DMSO), and total lysis controls (0.5% DMSO). Cell morphology images were taken using an Essen IncuCyte FLR automated microscope, with six 96-well plates imaged in about 24 minutes. Images were captured and exported and JPEG files. Spent culture media was transfered to black-well plates for the LDH assay, and remaining media was sorted at -80 C for later use. Cells were treated with RLT buffer and frozen until shipped for gene expression analysis. Total RNA was isolated from the cell suspension in 75 uL of Buffer RLT (Qiagen, Germantown, MD 20874) by Quintiles/Expression Analysis (Durham, NC) using a custom isolation procedure. Total RNA from each plate well was transferred to a preamplification plate. Fluidigm's 96.96 Dynamic ArrayTM (Fluidigm, Amsterdam, the Netherlands) technology was used for gene expression analyses by quantitative reverse transcription polymerase chain reaction (qRT-PCR, performed by Quintiles/Expression Analysis, Durham, NC)89. Standard TaqManTM Assays (Applied Biosystems/ThermoFisher Scientific, Foster City, CA) were used to assess the expression of 93 genes selected based on their selectivity and sensitivity to important hepatic receptors known to be modulated by environmental chemicals; importance in human hepatocyte functionality; and hepatotoxicity. […]
`CCC(C)(C)c1ccc(O)cc1` was tested, and the outcome was “inactive”.
With `CSC(C)(C)C=NO` the outcome was “inactive”.
For `O=[N+]([O-])c1ccc(Cl)c(Cl)c1`, the outcome was “inactive”.
`ClC1=C(Cl)C2(Cl)C3C(Cl)C(Cl)CC3C1(Cl)C2(Cl)Cl` (stereo not given) was tested, and the outcome was “inactive”.
In the case of `CN(C)C(=O)Cl`, the outcome is reported as “inactive”.
`ClC(Cl)(Cl)c1ccccc1` was tested, and the outcome was “inactive”.
For `O=C(O)C(Cl)Cl`, the outcome was “inactive”.
For `CCOS(=O)(=O)OCC`, the outcome was “inactive”.
`OCC1CO1` (stereo not given) was tested, and the outcome was “inactive”.
In the case of `CCNc1nc(Cl)nc(NC(C)(C)C)n1`, the outcome is reported as “inactive”.
In the case of `Nc1ccc(Cl)cc1`, the outcome is reported as “inactive”.
For `COCCOCCO`, the outcome was “inactive”.
For `CCOP(=S)(OCC)SCSCC`, the outcome was “inactive”.
`O=P1(N(CCCl)CCCl)NCCCO1` (stereo not given) was tested, and the outcome was “inactive”.
For `c1cc2c3c(cccc3c1)CC2`, the outcome was “inactive”.
`CCCCCCCc1ccc(O)cc1` was tested, and the outcome was “inactive”.
`Cc1ccc(O)cc1C` was tested, and the outcome was “inactive”.
For `CC(Cc1ccc(OCC(=O)O)cc1)NCC(O)c1csc(C(F)(F)F)n1` (stereo not given), the outcome was “inactive”.
`CCCN(CCC)c1c([N+](=O)[O-])cc(C(C)C)cc1[N+](=O)[O-]` was tested, and the outcome was “inactive”.
With `Cc1ccc(N)cc1N` the outcome was “inactive”.
With `CCOc1ccc(C(C)(C)COCc2cccc(Oc3ccccc3)c2)cc1` the outcome was “inactive”.
In the case of `ClC(Cl)c1ccccc1`, the outcome is reported as “inactive”.
With `Nc1cc2c3c(c1)C(c1ccccc1)=N[C@@H](NC(=O)c1cccnc1)C(=O)N3CC2` the outcome was “inactive”.
In the case of `CC(C)(C)c1ccc(O)cc1`, the outcome is reported as “inactive”.
`CCOC(=O)c1ccccc1C(=O)OCC` was tested, and the outcome was “inactive”.
In the case of `CCCCN(CCCC)SN(C)C(=O)Oc1cccc2c1OC(C)(C)C2`, the outcome is reported as “inactive”.
In the case of `c1nc[nH]n1`, the outcome is reported as “inactive”.
`Nc1ccc2ccccc2c1` was tested, and the outcome was “inactive”.
In the case of `CCOP(=S)(Oc1ccc([N+](=O)[O-])cc1)c1ccccc1` (stereo not given), the outcome is reported as “inactive”.
With `Cc1ccc([N+](=O)[O-])cc1C` the outcome was “inactive”.
With `c1ccc2c(c1)Nc1ccccc1S2` the outcome was “inactive”.
For `Cc1cccc(N)c1`, the outcome was “inactive”.
`CCN(CC)c1ccccc1` was tested, and the outcome was “inactive”.
For `CCCCN(CCCC)N=O`, the outcome was “inactive”.
For `CC(Cl)(Cl)C(=O)O`, the outcome was “inactive”.
`CC(C)(C)OOC(C)(C)C` was tested, and the outcome was “inactive”.
In the case of `O=[N+]([O-])c1ccccc1`, the outcome is reported as “inactive”.
For `O=P(Oc1ccccc1)(Oc1ccccc1)Oc1ccccc1`, the outcome was “inactive”.
`CCC1(c2ccccc2)C(=O)N=C(O)NC1=O` (stereo not given) was tested, and the outcome was “inactive”.
For `[N-]=[N+]=[N-]`, the AC50 was 93.6 µM (active).
